High-throughput results as filed in PubChem BioAssay.
T cruzi growth-1: blocks T. cruzi growth in NIH3T3 culture. T. cruzi beta-gal in NIH3T3, GalScreen luminescence, 90 h. inhibition, % at 8.34 µM. hit rate 5.9% among 77,000. AID 624255;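 active = mean inhibition above about 93%, with at least 55% of replicates each passing it, limit read from the data, passing the limit was not always enough; inconclusive = only one of those two conditions holds; inactive = neither condition holds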
Pf Dd2 inh: blocks growth of Plasmodium falciparum Dd2 parasites | P. falciparum Dd2 growth, SYBR Green, 72 h; hits give low values | activity change, % at 10 µM | hit rate 2.3% among 94,000 | AID 1159554; in the data active = activity change below about -80%; inconclusive = no clear call, values can overlap the other calls
C diff HTS: C. difficile growth inhibition | AID 1259249 | Clostridium difficile clinical isolate growth, OD600, 24 h; hits give low values | growth activity, negative = inhibition, % at 16 µg/mL (by protocol) | hit rate 0.25% among 86,000;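 active = mean growth activity at or below -80% and every replicate also at or below -80%; inconclusive = mean at or below -80% but some replicate above -80%; inactive = mean growth activity above -80%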
T cruzi growth-2: blocks T. cruzi growth in NIH3T3 host cells. T. cruzi beta-gal in NIH3T3, GalScreen luminescence, 90 h. hit rate 72% among 5,600. shares compounds with T cruzi growth-1. inhibition, % at 8.35 µM;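 active = mean replicate inhibition above about 95% and at least 55% of replicates individually reaching it, limit read from the data; inconclusive = only one of the two criteria is met; inactive = neither criterion is met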
T cruzi growth-3: inhibitors of T. cruzi proliferation; shares compounds with T cruzi growth-1; T. cruzi beta-gal in NIH3T3, GalScreen luminescence, 90 h; inhibition, % at 2.09 µM; hit rate 21% among 5,600;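 active = mean inhibition above about 95%, with at least 55% of replicates also reaching it, limit read from the data; inconclusive = meets just one of the two conditions; inactive = meets neither condition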
3T3 cytotox: cytotoxicity in mouse NIH/3T3 fibroblasts. shares compounds with T cruzi growth-1. NIH/3T3 viability, CellTiter-Glo ATP luminescence, 90 h. cytotoxicity (signal decrease), % at 8.35 µM. hit rate 14% among 5,600. AID 651742;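 active = mean signal decrease across replicates above about 35% based on untreated-well scatter, with enough replicates individually passing, limit read from the data; inconclusive = no rule stated though some were filed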
NIH3T3 tox 2: kills mouse NIH/3T3 fibroblasts. shares compounds with T cruzi growth-1. NIH/3T3 viability, CellTiter-Glo ATP luminescence, 90 h. inhibition, % at 24.9 µM. hit rate 56% among 5,600. AID 651744;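 active = mean loss of cell viability signal at or above a set limit, and enough replicates individually reaching it; inconclusive = meets only the mean limit or only the replicate share; inactive = meets neither condition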
Large screens that a line does not name were inactive (follow-up assays come after a bar, where shown). Hits are enriched below; roughly 6.7% of the tested compounds scored in any of these assays.

N#C[C@H]1[C@H](c2ccc(C3=CCCCC3)cc2)[C@@H](CO)N1C(=O)c1ccccn1	none
C[C@@H]1CN([C@H](C)CO)C(=O)c2cc(NS(=O)(=O)c3ccc(Cl)cc3)ccc2O[C@@H](C)CCCCO[C@@H]1CN(C)S(=O)(=O)c1cccs1	T cruzi growth-1 101 | T cruzi growth-2 116 | T cruzi growth-3 inactive | 3T3 cytotox inactive | NIH3T3 tox 2 inactive
Cc1ccc(-c2ccc3c(c2)O[C@@H](CN(C)Cc2ccncc2)[C@H](C)CN([C@H](C)CO)S3(=O)=O)cc1	T cruzi growth-1 123, Pf Dd2 inh -84 | T cruzi growth-2 inactive | T cruzi growth-3 100 | 3T3 cytotox 98 | NIH3T3 tox 2 106
C[C@@H]1CN([C@@H](C)CO)S(=O)(=O)c2ccc(-c3ccc(C#N)cc3)cc2O[C@@H]1CN(C)CC1CC1	none
C[C@@H]1CCCCO[C@@H](CN(C)C(=O)CCCN(C)C)[C@@H](C)CN([C@@H](C)CO)C(=O)c2cc(NC(=O)C3CCCCC3)ccc2O1	none
C[C@H]1CCCCO[C@@H](CN(C)C(=O)Nc2ccccc2)[C@@H](C)CN([C@@H](C)CO)C(=O)c2cc(NC(=O)Nc3ccccc3)ccc2O1	T cruzi growth-1 inconclusive | T cruzi growth-2 110 | T cruzi growth-3 inactive | 3T3 cytotox inactive | NIH3T3 tox 2 inactive
COc1ccc2c3c([nH]c2c1)[C@@H](CO)N(C(=O)Nc1ccc(F)cc1)CC31CN(C(=O)Cc2ccccc2)C1	none (no result: T cruzi growth-1)
OC[C@@H]1[C@@H](c2ccc(-c3ccc(F)cc3)cc2)[C@H]2CN(CCC(F)(F)F)CCCCN12	T cruzi growth-1 104 | T cruzi growth-2 96 | T cruzi growth-3 103 | 3T3 cytotox 96 | NIH3T3 tox 2 105
COc1cccc(NC(=O)N(C)C[C@H]2Oc3cc(C#Cc4ccncc4)ccc3S(=O)(=O)N([C@@H](C)CO)C[C@H]2C)c1	none
CCNC(=O)[C@@H]1[C@@H](CO)[C@@H]2Cn3c(ccc(-c4ccccc4)c3=O)[C@@H]2N1C(=O)C1CCC1	none
C[C@@H]1CN([C@@H](C)CO)S(=O)(=O)c2ccc(C#CCN(C)C)cc2O[C@H]1CN(C)Cc1ccncc1	T cruzi growth-1 107 | T cruzi growth-2 108 | T cruzi growth-3 inconclusive | 3T3 cytotox inactive | NIH3T3 tox 2 46
O=C(Nc1cccc(F)c1)N[C@H]1CC[C@H](CCNS(=O)(=O)c2cccc(Cl)c2)O[C@H]1CO	T cruzi growth-1 163 (no result: C diff HTS) | T cruzi growth-2 103 | T cruzi growth-3 inactive | 3T3 cytotox inactive | NIH3T3 tox 2 inactive
C[C@H](CO)N1C[C@H](C)[C@@H](CN(C)S(=O)(=O)c2ccc(F)cc2)OCc2ccccc2-c2c(n(C)c3ccccc23)C1=O	none (no result: C diff HTS)
CO[C@@H]1CN(C)C(=O)c2ccc(NC(=O)C3CCOCC3)cc2OC[C@@H](C)N(C)C[C@@H]1C	none
C[C@H]1CN([C@@H](C)CO)C(=O)c2cc(C#Cc3ccccc3F)cnc2O[C@H]1CN(C)S(=O)(=O)c1ccccc1	none (no result: T cruzi growth-1)
N#Cc1cccc(-c2ccc([C@H]3[C@@H](CO)N4CCCCN(C(=O)Nc5cccc(F)c5)C[C@@H]34)cc2)c1	T cruzi growth-1 123 | T cruzi growth-2 105 | T cruzi growth-3 inactive | 3T3 cytotox inactive | NIH3T3 tox 2 inactive
COc1ccc(-c2ccc3c(c2)O[C@@H](CN(C)CC2CCOCC2)[C@H](C)CN([C@@H](C)CO)S3(=O)=O)cc1	T cruzi growth-1 93 | T cruzi growth-2 100 | T cruzi growth-3 101 | 3T3 cytotox 51 | NIH3T3 tox 2 67
O=C(C[C@@H]1C[C@@H]2c3cc(NS(=O)(=O)c4ccc(F)cc4)ccc3O[C@@H]2[C@@H](CO)O1)N1CCCCC1	none (no result: T cruzi growth-1)
CCCC#Cc1ccc([C@@H]2[C@@H](CO)N3CCCCN(S(=O)(=O)c4ccccc4C)C[C@@H]23)cc1	T cruzi growth-1 116 | T cruzi growth-2 98 | T cruzi growth-3 inactive | 3T3 cytotox inactive | NIH3T3 tox 2 102
COc1ccc(CN(C)C[C@@H]2OCCCC[C@H](C)Oc3ccc(NS(=O)(=O)c4ccc(C)cc4)cc3C(=O)N([C@@H](C)CO)C[C@@H]2C)cc1	none (no result: T cruzi growth-1, C diff HTS)
N#C[C@@H]1[C@H](c2ccc(-c3cncnc3)cc2)[C@@H](CO)N1C(=O)Cc1ccccc1	none
N#C[C@H]1[C@H](c2ccc(C#CC3CCCCC3)cc2)[C@@H](CO)N1S(=O)(=O)c1ccccc1	none
C[C@H]1CCCCO[C@H](CN(C)S(=O)(=O)c2ccccc2)[C@@H](C)CN([C@@H](C)CO)C(=O)c2cc(NC(=O)Nc3ccc(C(F)(F)F)cc3)ccc2O1	T cruzi growth-1 inconclusive | T cruzi growth-2 109 | T cruzi growth-3 117 | 3T3 cytotox inactive | NIH3T3 tox 2 inactive
CNC(=O)C[C@@H]1CC[C@H]2[C@H](COc3ccc(NC(=O)Nc4cccc(F)c4)cc3C(=O)N2C)O1	none
COc1ccc(NC(=O)Nc2ccc3c(c2)C(=O)N([C@H](C)CO)C[C@@H](C)[C@@H](CN(C)C(=O)NC2CCCCC2)O3)cc1	none
CCCN(C)C[C@@H]1Oc2ncc(C#Cc3ccccc3OC)cc2C(=O)N([C@H](C)CO)C[C@@H]1C	none (no result: T cruzi growth-1)
COc1ccccc1C#Cc1ccc([C@@H]2[C@H]3CN(CCC(F)(F)F)CCCCN3[C@H]2CO)cc1	T cruzi growth-1 98 | T cruzi growth-2 97 | T cruzi growth-3 101 | 3T3 cytotox 61 | NIH3T3 tox 2 107
CC(=O)N1CC(=O)N2[C@@H](CO)[C@H](c3ccc(-c4cccc(C(=O)N(C)C)c4)cc3)[C@@H]2C1	none (no result: T cruzi growth-1)
COc1ccc(NC(=O)Nc2ccc3c(c2)[C@H]2C[C@H](CC(=O)NCCc4ccccc4)O[C@H](CO)[C@H]2O3)cc1	T cruzi growth-1 149 | T cruzi growth-2 109 | T cruzi growth-3 inactive | 3T3 cytotox inactive | NIH3T3 tox 2 inactive
C[C@H](NC(=O)C[C@H]1C[C@H]2c3cc(NC(=O)Nc4ccc(C(F)(F)F)cc4)ccc3O[C@H]2[C@@H](CO)O1)c1ccccc1	T cruzi growth-1 inconclusive | T cruzi growth-2 inactive | T cruzi growth-3 inactive | 3T3 cytotox inactive | NIH3T3 tox 2 inactive
Cc1noc(C)c1S(=O)(=O)Nc1ccc2c(c1)C(=O)N([C@@H](C)CO)C[C@H](C)[C@@H](CN(C)Cc1ccc(Cl)c(Cl)c1)OCCCC[C@H](C)O2	none (no result: T cruzi growth-1)
CCCNC(=O)C[C@H]1CC[C@@H]2[C@H](COc3ccc(NS(=O)(=O)c4ccccc4C)cc3C(=O)N2C)O1	none
COc1ccc(S(=O)(=O)N(C)C[C@H]2Oc3c(NC(=O)c4nc5ccccc5s4)cccc3C(=O)N([C@@H](C)CO)C[C@H]2C)cc1	none
